Screens (PubChem BioAssay)
Sampled rows, rich in hits. Any-hit rate of the full collection: about 3%.
SENP6 inh: SENP6 protease inhibition. Recombinant SENP6 catalytic domain, aminoluciferin luminescence. inhibition, % at 10 µM. 1.8% of 330,000 active. AID 2599;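 active means inhibition above about 50% at the single tested dose, limit read from the data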
TRAIL sens C8: caspase-8 TRAIL sensitization; NB7+C8 cells + TRAIL, ATPlite viability luminescence; inhibition (viability loss, TRAIL sensitization), % at 10 µM; 1% of 360,000 active; AID 624354;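 active means compounds causing at least 50% loss of cell viability in the single-dose screen, relative to plate controls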
SENP7 block: inhibitors of human SENP7 protease. recombinant SENP7, Z-RLRGG-aminoluciferin luminescence, 40 min. inhibition, % at 5 µM. 1.5% of 330,000 active;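 active means inhibition above about 50% at the single test dose, limit read from the data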
Target sequence (Q9BQF6 706-1050 limits assumed): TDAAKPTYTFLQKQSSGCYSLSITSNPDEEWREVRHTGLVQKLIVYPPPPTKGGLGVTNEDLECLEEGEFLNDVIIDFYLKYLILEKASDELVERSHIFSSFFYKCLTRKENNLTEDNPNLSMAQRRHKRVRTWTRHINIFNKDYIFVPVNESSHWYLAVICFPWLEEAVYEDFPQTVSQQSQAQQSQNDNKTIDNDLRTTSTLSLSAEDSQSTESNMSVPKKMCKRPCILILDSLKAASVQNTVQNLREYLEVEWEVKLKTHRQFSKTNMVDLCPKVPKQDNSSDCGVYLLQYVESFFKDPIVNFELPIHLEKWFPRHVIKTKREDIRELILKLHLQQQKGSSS
PPC-1+TRAIL kill: compounds killing PPC-1 cancer cells with TRAIL present (potentiator screen, no TRAIL-free arm); PPC-1 cells + TRAIL, ATPLite viability luminescence; cell killing (% activity), % at 4 µM or 5 µM; 0.41% of 220,000 active; AID 1443;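 active means cell killing above 50% in the first pass at 4 µM, then a duplicate retest at 5 µM averaging 50% or more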
SENP8 block-1: inhibitors of human SENP8 protease | Q96LD8 | recombinant SENP8, Nedd8 substrate fluorescence | inhibition, % at 20 µM | 0.64% of 360,000 active; in the data active means inhibition mostly above about 40%, no sharp cut-off; inactive means mostly below about 27%
Target sequence (Q96LD8 whole entry, looked up): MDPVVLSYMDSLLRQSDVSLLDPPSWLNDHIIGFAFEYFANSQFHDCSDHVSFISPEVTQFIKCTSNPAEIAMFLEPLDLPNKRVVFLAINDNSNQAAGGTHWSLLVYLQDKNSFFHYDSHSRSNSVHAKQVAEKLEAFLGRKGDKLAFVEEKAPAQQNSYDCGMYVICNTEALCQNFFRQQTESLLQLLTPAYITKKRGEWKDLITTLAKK
SENP8 block-2: inhibitors of human SENP8 protease; Q96LD8; purified SENP8, Z-RLRGG-aminoluciferin cleavage, luminescence; inhibition, % at 10 µM; 1.2% of 330,000 active; in the data active means inhibition above about 50%
SENP8 confirm: human SENP8 inhibition, confirmed. Recombinant SENP8, Z-RLRGG-aminoluciferin luminescence, 60 min. 40% of 6,200 active. inhibition, % at 12.5 µM. shares compounds with SENP7 block. AID 488912;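 active means mean inhibition across replicates above about 50%, limit read from the data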
SENP6 confirm: human SENP6 inhibition, confirmed | shares compounds with SENP7 block | recombinant SENP6, Z-RLRGG-aminoluciferin luminescence | inhibition, % at 12.5 µM | 58% of 6,200 active
SENP7 conf: human SENP7 inhibition, confirmed | shares compounds with SENP7 block | 69% of 6,200 active | AID 488917 | recombinant SENP7, Z-RLRGG-aminoluciferin luminescence, 40 min | inhibition, % at 12.5 µM
Casp3 select: selectivity test for SENP inhibitors: human caspase-3 inhibition. shares compounds with SENP7 block. purified caspase-3, Z-DEVD-aminoluciferin luminescence, 60 min. inhibition, % at 12.5 µM. 60% of 6,200 active. AID 488918;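 active means mean inhibition above about 50%, limit read from the data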
SENP luc ctr: luminescence interference (SENP counter-screen) | Pre-incubated SENP8/Z-RLRGG-aminoluciferin, luciferase luminescence interference | inhibition, % at 12.5 µM | shares compounds with SENP7 block | 39% of 6,200 active;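 active means mean inhibition above about 50% when retested at one dose, limit read from the data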
Numbers stand for hits; - = inactive; . = no result given.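 How the source made its calls, unless noted: active means mean inhibition above about 50% in the one-dose retest (limit read from the data); inactive means the rest.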

SMILES | SENP6 inh | TRAIL sens C8 | SENP7 block | PPC-1+TRAIL kill | SENP8 block-1 | SENP8 block-2 | SENP8 confirm | SENP6 confirm | SENP7 conf | Casp3 select | SENP luc ctr
Cc1ccc(NC(=O)CN2C(=O)S/C(=C\c3ccc(-c4cccc(C(=O)O)c4C)o3)C2=O)cc1C | . | - | . | - | - | . | . | . | . | . | .
COc1cccc(NC(=O)Nc2ccc3c(c2)OCO3)c1 | 73 | - | 79 | . | - | 55 | 54 | 51 | 84 | 74 | 71
CCN(CC)S(=O)(=O)c1ccc(Cl)c(NC(=O)COc2ccc(OC)cc2)c1 | - | - | - | - | - | - | . | . | . | . | .
COc1ccc(CCC(=O)O)c(C(CC(=O)O)C(=O)O)c1OS(=O)(=O)c1ccc(C)cc1 (stereo not drawn) | . | - | . | . | - | . | . | . | . | . | .
COC(=O)c1ccc(-c2ccc(F)cc2)nc1C | 62 | - | 53 | - | - | - | - | - | 77 | - | -
CCOc1cc(C=O)cc(N=Nc2cccc([N+](=O)[O-])c2)c1O | 83 | - | - | . | - | 82 | - | - | - | - | -
Cc1ccc(C(=O)Nc2ccc3c(c2)OCO3)cc1Cl | - | - | 51 | . | - | - | - | - | 61 | - | -
COc1ccc2nc(NC(=O)c3ccc([N+](=O)[O-])o3)sc2c1 | 63 | 54 | - | . | - | - | - | 68 | 74 | - | -
Cn1c(=O)cc(SCC(=O)NCCC2=CCCCC2)c2ccc(Cl)cc21 | - | - | - | - | - | - | . | . | . | . | .
C/C(=N\NC(=O)c1csc(C)c1C)c1ccc(C)s1 | - | - | - | - | - | - | . | . | . | . | .
Cc1ccc(C(=O)C=Cc2ccc3c(c2)OCO3)c(C)c1 | . | - | . | . | - | . | . | . | . | . | .
COc1ccc(N(CCC(=O)Nc2ccccc2F)S(=O)(=O)c2ccc(C)cc2C)cc1 | - | - | - | . | - | - | . | . | . | . | .
O=c1oc(-c2cccc([N+](=O)[O-])c2)nc2ccccc12 | - | - | - | . | - | - | . | . | . | . | .
Cc1cc(C(=O)N/N=C/c2cccc(OC(=O)c3ccco3)c2)n[nH]1 | - | - | - | - | - | - | . | . | . | . | .
COc1cc(/C=N/NC(=O)C2=NNC(=O)C2C)ccc1O (stereo not drawn) | - | - | - | - | - | - | . | . | . | . | .
N#Cc1cccc(NC(=O)c2cncn2-c2ccccc2)c1 | - | - | - | . | - | - | . | . | . | . | .
COc1cc(C(=O)Nc2ccc3c(c2)OCCO3)ccc1OC(F)F | 82 | - | 77 | - | - | 62 | - | 71 | 90 | 76 | 75
c1ccc2nc(-c3ccc(-n4ccnc4)cc3)ccc2c1 | - | - | 72 | . | - | 61 | - | 81 | - | - | -
CCNC(=O)C(=O)NCC1CCCN1S(=O)(=O)c1cccs1 (stereo not drawn) | - | - | - | . | - | - | . | . | . | . | .
CCOc1ccc(-c2csc(NC(=O)c3ccco3)n2)cc1 | - | - | - | . | - | - | . | . | . | . | .
O=C(O)c1cc(/C=C/c2ccc(N3CCOCC3)c([N+](=O)[O-])c2)nc2ccccc12 | 77 | 64 | 63 | - | - | 53 | 73 | 68 | 91 | 81 | 71
Cc1nn2cc(-c3ccccc3)nc2[nH]c1=O | 72.5 | - | - | - | - | - | 65.8 | 61.2 | 88.6 | 88.9 | -
O=C(NOC(=O)c1ccccc1)c1ccccc1 | - | - | - | - | - | - | . | . | . | . | .
Clc1ccc(OCc2cn3ccccc3n2)c2ncccc12 | - | - | - | - | - | - | . | . | . | . | .
CC(=O)NC(c1ccccc1)c1cccnc1 (stereo not drawn) | - | - | - | - | - | - | . | . | . | . | .
SMILES | SENP6 inh | TRAIL sens C8 | SENP7 block | PPC-1+TRAIL kill | SENP8 block-1 | SENP8 block-2 | SENP8 confirm | SENP6 confirm | SENP7 conf | Casp3 select | SENP luc ctr
CC(=O)c1ccc(N=Nc2ccc(C)cc2)cc1 | 85 | - | 87 | - | - | 82 | 61 | 62 | 79 | 68 | -
Cc1cccc(C(=O)Nc2sc3c(c2C(=O)O)CCCC3)c1 | 92.8 | - | 69.6 | . | - | 93.1 | 97.2 | 98.1 | 102.1 | 94.6 | 78.8
CCN(Cc1ccccc1)N=Nc1ccccc1 | . | - | . | . | - | . | . | . | . | . | .
Cc1ccc(-c2noc(COC(=O)c3ccco3)n2)cc1 | 78 | - | 68 | . | - | 63 | 76 | 76 | 95 | 72 | 68
Brc1ccc(Cn2c(-c3ccc(Br)o3)nc3ccccc32)o1 | . | - | . | - | - | . | . | . | . | . | .
O=C(/C=C/c1ccco1)Nc1cccnc1Cl | 58 | - | 54 | - | - | - | 58 | 56 | 86 | 85 | 63
CN=c1scc(-c2cccs2)n1/N=C/c1ccccc1O | 96 | 94 | 95 | 74 | - | 94 | - | 94 | 102 | 94 | -
O=C1C(C=NCCN2CCOCC2)=C(O)c2ccccc21 | - | - | - | - | - | - | . | . | . | . | .
CCCOc1cccc(C(=O)Nc2cccc(NC(=O)c3ccco3)c2)c1 | - | - | - | - | - | - | . | . | . | . | .
S=C(Nc1ccccc1)c1ccccn1 | 64 | - | 59 | - | - | 54 | - | - | 83 | 59 | -
Cc1ccc(Cl)cc1N1CCN(S(C)(=O)=O)CC1 | - | - | 66.7 | - | - | - | - | - | - | - | -
COCc1cc(C)nc(SCC[N+](C)(C)CC(=O)c2ccccc2)c1C#N | - | - | - | . | - | - | . | . | . | . | .
Nc1nc(-c2ccc3c(c2)CCCC3)cs1 | 78.5 | - | 56.0 | - | - | 52.9 | 64.9 | 75.1 | 91.1 | 51.1 | 70.5
c1ccc(-c2cn3nc4c(nc3n2)CCCC4)cc1 | 50.2 | - | - | - | - | - | 86.2 | 94.3 | 96.1 | 93.9 | -
COc1cccc(/C=C/c2ccc3cccc(O)c3n2)c1 | 93 | - | 92 | . | - | 89 | 92 | 95 | 102 | 90 | 66
Cc1noc(C)c1C(=O)Nc1nc2ccc(F)cc2s1 | - | - | 100 | . | - | 99 | 97 | 100 | 103 | 99 | -
Cc1ccc2oc3nc(C)c(C(=O)O)cc3c(=O)c2c1 | 88 | - | 92 | - | - | 81 | - | - | 68 | 80 | 56
